The source of these data is PubChem BioAssay (EPA / NIEHS).

The target in assay [1] is Estrogen receptor (Homo sapiens) (UniProt P03372). In words: ATG_ERa_TRANS: Attagene TRANS-FACTORIAL HepG2 Assay for human Estrogen Receptor alpha (ERa) (AID 2282970; active = hit-call score of the fitted dose curve at least 0.9, where 1 is the maximum). To be noted: HepG2 Attagene TRANS ERa GAL4 reporter, mRNA. Summed up:
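Transfected HepG2 cells carrying GAL4-UAS-driven reporter units were dosed for 24 hours. Total RNA was reverse-transcribed, reporter sequences PCR-amplified, FAM-labelled, HpaI-digested and resolved by capillary electrophoresis. Increases over DMSO control defined activity.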

Assay [2] can be described thus: BSK_3C_SRB: Viability Assessment in the BioMAP Diversity Plus: 3C Assay (AID 2283023).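 Also: fitted both ways against DMSO so a hit may be signal rise or drop.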 The conditions noted are these: primary human endothelial cells (HUVEC). Summed up:
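Cells were dosed with chemical, cultured 24 h, fixed with 10% TCA, stained with 0.1% SRB and read at 560 nm. Human umbilical vein endothelium was used; DMSO served as negative control and baseline.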

Read-out in assay [3]: Pselectin, SELP (gene 6403)
Briefly: BSK_4H_Pselectin: BioMAP Diversity Plus: 4H Assay for Pselectin Biomarker Activity (AID 2283026). The conditions noted are these: primary human endothelial cells (HUVEC); actives raise or lower the signal. Summed up: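 Endothelial primary cells (human umbilical vein) are dosed, incubated 24 h, and assayed for surface P-selectin by ELISA; responses in either direction are fitted relative to the DMSO negative control.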

The nature of assay [4]: BSK_4H_SRB: Viability Assessment in the BioMAP Diversity Plus: 4H Assay (AID 2283027).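 Also: cells exposed to compound for 24 h before staining.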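 As to AC50: curves fitted both ways versus DMSO so AC50 may be loss or gain.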 To be noted: primary human endothelial cells (HUVEC). A digest of the protocol:
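HUVEC, 24 h post-dose; 10% TCA fix, 0.1% SRB stain, A560 nm. Total protein = overt cytotoxicity, parallel to biomarker read. Bidirectional fit vs DMSO baseline.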

Read-out in assay [5]: Urokinase-type plasminogen activator receptor (uPAR), PLAUR (gene 5329)
In words: BSK_4H_uPAR: BioMAP Diversity Plus: 4H Assay for Urokinase-type plasminogen activator receptor (uPAR) Biomarker Activity (AID 2283030). To be noted: primary human endothelial cells (HUVEC); actives raise or lower the signal. A digest of the protocol:
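Chemicals are dosed onto human vascular endothelial primary cells (umbilical vein). After 24 h, uPAR is read by ELISA. Gain or loss of signal is fitted relative to DMSO.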

Read-out in assay [6]: Plasminogen activator inhibitor-1 (PAI1), SERPINE1 (gene 5054)
Briefly: BSK_BE3C_PAI1: BioMAP Diversity Plus: BE3C Assay for Plasminogen activator inhibitor-1 (PAI1) Biomarker Activity (AID 2283037). The conditions noted are these: primary human bronchial epithelial cells; actives raise or lower the signal. Summed up: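 Values derive from bidirectional fitting against DMSO baseline of PAI-1 levels, measured by ELISA in human bronchial epithelial cells 24 h after compound addition.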

Read-out in assay [7]: Tissue plasminogen activator (tPA), PLAT (gene 5327)
In words: BSK_BE3C_tPA: BioMAP Diversity Plus: BE3C Assay for Tissue plasminogen activator (tPA) Biomarker Activity (AID 2283041).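 As to outcome: tPA level quantified by ELISA one day after compound addition.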 To be noted: primary human bronchial epithelial cells; actives raise or lower the signal. A digest of the protocol:
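Gain- or loss-of-signal in tPA, measured by ELISA, derived by bidirectional fitting against DMSO. Cells: human primary bronchial epithelial; read at 24 h after chemical dosing.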

Read-out in assay [8]: Macrophage colony-stimulating factor (MCSF), CSF1 (gene 1435)
Briefly: BSK_CASM3C_MCSF: BioMAP Diversity Plus: CASM3C Assay for Macrophage colony-stimulating factor (MCSF) Biomarker Activity (AID 2283044).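 Also: M-CSF protein amount quantified by ELISA after 24 h exposure.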 To be noted: primary human coronary artery smooth muscle cells; actives raise or lower the signal.

Assay [9] is described as follows: BSK_CASM3C_SRB: Viability Assessment in the BioMAP Diversity Plus: CASM3C Assay (AID 2283050).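 Also: total protein by SRB staining as cytotoxicity measure in parallel cultures.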 The conditions noted are these: primary human coronary artery smooth muscle cells.
Read-out in assay [10]: Thrombomodulin, THBD (gene 7056)
In words: BSK_CASM3C_Thrombomodulin: BioMAP Diversity Plus: CASM3C Assay for Thrombomodulin Biomarker Activity (AID 2283051).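 Also: thrombomodulin protein level measured by ELISA 24 h after dosing.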 The conditions noted are these: primary human coronary artery smooth muscle cells; actives raise or lower the signal.

Read-out in assay [11]: Vascular cell adhesion molecule 1 (VCAM1), VCAM1 (gene 7412)
Briefly: BSK_CASM3C_VCAM1: BioMAP Diversity Plus: CASM3C Assay for Vascular cell adhesion molecule 1 (VCAM1) Biomarker Activity (AID 2283055).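 Also: VCAM-1 protein level quantified by ELISA on the cells.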 The conditions noted are these: primary human coronary artery smooth muscle cells; actives raise or lower the signal.

Read-out in assay [12]: TIMP metallopeptidase inhibitor 2 (TIMP2), TIMP2 (gene 7077)
Briefly: BSK_KF3CT_TIMP2: BioMAP Diversity Plus: KF3CT Assay for TIMP metallopeptidase inhibitor 2 (TIMP2) Biomarker Activity (AID 2283071). The conditions noted are these: primary human keratinocytes with fibroblasts; actives raise or lower the signal. Summed up: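 Chemicals were dosed onto human skin primary co-cultures of keratinocytes and foreskin fibroblasts, and TIMP-2 was measured by ELISA after 24 hours. Activity in either direction was fitted relative to DMSO.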

Read-out in assay [13]: Interleukin-1 alpha (IL1a), IL1A (gene 3552)
In words: BSK_LPS_IL1a: BioMAP Diversity Plus: LPS Assay for Interleukin-1 alpha (IL1a) Biomarker Activity (AID 2283080). To be noted: primary human HUVEC with PBMC; actives raise or lower the signal. Summed up:
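Measured: IL-1 alpha via ELISA at 24 h in LPS-activated human umbilical vein endothelium–PBMC co-culture. Baseline: DMSO, bidirectional fitting.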

Read-out in assay [14]: Monocyte Chemoattractant Protein-1 (MCP1), CCL2 (gene 6347)
In words: BSK_LPS_MCP1: BioMAP Diversity Plus: LPS Assay for Monocyte Chemoattractant Protein-1 (MCP1) Biomarker Activity (AID 2283081).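 As to AC50: secreted MCP-1 protein quantified by ELISA in culture supernatant.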 To be noted: primary human HUVEC with PBMC; actives raise or lower the signal. A digest of the protocol:
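LPS-stimulated HUVEC/PBMC co-culture; chemical, 24 h; MCP-1 by ELISA; bidirectional fit vs DMSO; cytotoxicity via SRB (0.1% stain, 10% TCA fix, 560 nm) in parallel wells.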

The nature of assay [15]: BSK_LPS_PGE2: BioMAP Diversity Plus: LPS Assay for Prostaglandin E2 (PGE2) Biomarker Activity (AID 2283082). The conditions noted are these: primary human HUVEC with PBMC; actives raise or lower the signal. Summed up: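 Compounds were added to the LPS co-culture of endothelium and PBMC, and PGE2 was measured by ELISA after 24 h. Responses in either direction were fitted with DMSO as baseline.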

Read-out in assay [16]: CD38, CD38 (gene 952)
Briefly: BSK_SAg_CD38: BioMAP Diversity Plus: SAg Assay for CD38 Biomarker Activity (AID 2283087). To be noted: primary human HUVEC with PBMC; actives raise or lower the signal. A digest of the protocol: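 CD38 quantified by ELISA (fluorescence) in a superantigen-activated endothelial cell–PBMC co-culture at 24 h post-dose. Activity fitted in both directions relative to DMSO; parallel SRB and Alamar Blue cytotoxicity read-outs.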

Read-out in assay [17]: CD69, CD69 (gene 969)
In words: BSK_SAg_CD69: BioMAP Diversity Plus: SAg Assay for CD69 Biomarker Activity (AID 2283089).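 As to AC50: cell surface CD69 protein quantified by ELISA with fluorescence detection.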 To be noted: primary human HUVEC with PBMC; actives raise or lower the signal. Summed up: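 HUVEC co-cultured with PBMC were dosed with chemical, and CD69 was measured by ELISA with fluorescence read-out 24 h later. Bidirectional curve fitting used DMSO as negative control and activity baseline.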

Read-out in assay [18]: E-selectin (Homo sapiens) (UniProt P16581)
Briefly: BSK_SAg_Eselectin: BioMAP Diversity Plus: SAg Assay for Eselectin Biomarker Activity (AID 2283091). The conditions noted are these: primary human HUVEC with PBMC; actives raise or lower the signal. A digest of the protocol: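 Primary human endothelial cells and peripheral blood mononuclear cells were co-cultured and exposed to chemical for 24 hours. E-selectin levels were then quantified by ELISA, with bidirectional curve fitting normalised to DMSO controls.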

Read-out in assay [19]: Monokine induced gamma interferon (MIG), CXCL9 (gene 4283)
In words: BSK_SAg_MIG: BioMAP Diversity Plus: SAg Assay for Monokine induced gamma interferon (MIG) Biomarker Activity (AID 2283092). To be noted: primary human HUVEC with PBMC; actives raise or lower the signal. Summed up: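 HUVEC plus human PBMC co-culture, chemicals dosed and MIG (CXCL9) quantified by ELISA at 24 h. Bidirectional curve fitting against DMSO as negative control and baseline, so both gain and loss of signal count as activity.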

The nature of assay [20]: BSK_SAg_Proliferation: Cell Proliferation Assessment in the BioMAP Diversity Plus: SAg Assay (AID 2283095).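 Also: relative cell number as total protein by SRB absorbance in sub-confluent culture.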 The conditions noted are these: primary human HUVEC with PBMC. Summed up:
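Absorbance of sulforhodamine B at 560 nm reports total protein in a human vascular endothelial/PBMC co-culture after 96 h chemical exposure. Gain or loss of signal is fitted in both directions against DMSO.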

Values joined by “and” are separate entries in the source; they are usually repeats but may differ in a detail not shown here. Equal entries are not always repeated. Results filed as inconclusive are left out. The source holds several records for some structures; these can differ, active in one and inactive in another. Active and inactive are the calls of the source. The calls were made as follows, unless noted: active = hit-call score of the fitted dose curve at least 0.9, where 1 is the maximum; inactive = score below 0.9.

Chain of E-selectin (Homo sapiens) (P16581 whole entry, looked up): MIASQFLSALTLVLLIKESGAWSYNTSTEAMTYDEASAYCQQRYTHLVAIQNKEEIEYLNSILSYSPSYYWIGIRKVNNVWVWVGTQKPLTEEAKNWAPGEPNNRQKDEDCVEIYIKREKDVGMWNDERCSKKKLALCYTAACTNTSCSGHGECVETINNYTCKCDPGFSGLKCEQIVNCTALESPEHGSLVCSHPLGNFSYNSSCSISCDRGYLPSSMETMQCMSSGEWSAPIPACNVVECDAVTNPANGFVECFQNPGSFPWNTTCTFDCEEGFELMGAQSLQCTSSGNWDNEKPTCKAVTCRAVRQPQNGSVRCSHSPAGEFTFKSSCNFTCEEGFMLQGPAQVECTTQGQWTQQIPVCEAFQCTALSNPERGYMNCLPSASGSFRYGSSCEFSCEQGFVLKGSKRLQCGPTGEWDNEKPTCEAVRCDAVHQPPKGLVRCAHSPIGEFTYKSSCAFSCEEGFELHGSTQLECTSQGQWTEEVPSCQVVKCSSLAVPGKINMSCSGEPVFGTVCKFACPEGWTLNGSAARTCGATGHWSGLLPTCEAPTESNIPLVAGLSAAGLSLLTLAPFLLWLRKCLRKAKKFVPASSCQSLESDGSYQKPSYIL
Chain of Estrogen receptor (Homo sapiens) (P03372 whole entry, looked up, the tested form may be a part): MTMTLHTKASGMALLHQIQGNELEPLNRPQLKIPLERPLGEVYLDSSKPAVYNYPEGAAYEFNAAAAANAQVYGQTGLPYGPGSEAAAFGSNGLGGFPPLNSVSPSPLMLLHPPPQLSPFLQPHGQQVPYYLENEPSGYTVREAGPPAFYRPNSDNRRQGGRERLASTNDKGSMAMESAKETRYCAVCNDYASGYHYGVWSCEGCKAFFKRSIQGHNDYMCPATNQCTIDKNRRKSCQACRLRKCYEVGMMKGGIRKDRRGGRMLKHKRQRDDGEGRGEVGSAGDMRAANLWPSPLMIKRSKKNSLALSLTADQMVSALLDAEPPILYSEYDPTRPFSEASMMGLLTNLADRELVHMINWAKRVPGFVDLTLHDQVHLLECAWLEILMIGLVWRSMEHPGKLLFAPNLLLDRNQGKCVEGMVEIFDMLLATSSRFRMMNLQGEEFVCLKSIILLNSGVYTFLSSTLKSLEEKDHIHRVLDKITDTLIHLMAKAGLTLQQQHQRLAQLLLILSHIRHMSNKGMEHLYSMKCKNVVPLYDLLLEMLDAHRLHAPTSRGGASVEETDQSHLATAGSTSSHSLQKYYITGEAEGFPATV

With `CC(C)CCCCCCCOP(=O)(Oc1ccccc1)Oc1ccccc1`, the AC50 in assay [1] was 5.78 µM (active); in assay [2] it was 9.85 µM (active); in assay [3], 15.1 µM (active); in assay [4], 20 µM (active); in assay [5] it was 29.1 µM (active); in assay [6], 3.97 µM (active). Besides, the half-maximal activity concentration (AC50) in [7] was 3.21 µM (active); in assay [8], 0.173 µM (active); in assay [9], 20 µM (active); in assay [12], 16.1 µM (active); in assay [13], 27.3 µM (active); in assay [14], 20 µM (active). For the same compound, the concentration at half-maximal activity (AC50) in [15] was 13.6 µM (active); in assay [16] it was 25.9 µM (active); in assay [17], 16.7 µM (active); in assay [18], 24.4 µM (active); in [19] it was 35 µM (active); in assay [20] it was 15.8 µM (active). Moreover, the outcome in assay [10] and in assay [11] was inactive.

With `O=P1(NCCCl)OCCCN1CCCl` (stereo unspecified), the result in assay [2], in [3], in assay [4], in assay [5], in assay [6] and in assay [7] was inactive. Moreover, the outcome in assay [8], in [9], in assay [10], in [11], in [12] and in [13] was inactive. The outcome in assay [14], in assay [15], in assay [16], in [17], in assay [18] and in [19] was inactive. For the same compound, the outcome in assay [20] was inactive.

With `CC(C)CCCCCCCOC(=O)c1ccccc1C(=O)OCCCCCCCC(C)C`, the outcome in assay [2], in [3], in assay [4], in [5], in assay [6] and in [7] was inactive. The outcome in assay [8], in assay [9], in assay [10], in assay [11], in assay [12] and in [13] was inactive. Besides, the result in [14], in assay [15], in assay [16], in assay [17], in [18] and in assay [19] was inactive. Further, the result in assay [20] was inactive.

Regarding `Oc1cc(Cl)ccc1Cl`, the outcome in [2], in assay [3], in [4], in [5], in assay [6] and in assay [7] was inactive. Further, the result in assay [8], in assay [9], in [10], in assay [11], in assay [12] and in assay [13] was inactive. Besides, the result in assay [14], in assay [15], in [16], in assay [17], in assay [18] and in assay [19] was inactive. Also, the outcome in assay [20] was inactive.

For the compound `O=C1C=CC(=O)C=C1`, the AC50 in assay [2] is 28 µM (active); in assay [3] it was 14.1 µM (active); in [4], 28.7 µM (active); in assay [6], 1.68 µM (active) and 14.6 µM (active); in assay [7] it was 34.9 µM (active); in assay [8], 12.1 µM (active). For the same compound, the AC50 in [9] was 4.88 µM (active); in assay [10], 8.44 µM (active) and 20 µM (active); in [11], 9.42 µM (active) and 24.7 µM (active); in assay [12] it was 28.7 µM (active) and 12.4 µM (active); in [13], 30.6 µM (active); in assay [14], 32.6 µM (active). Also, the half-maximal activity concentration (AC50) in [15] was 31.7 µM (active); in assay [16], 30.4 µM (active) and 25.7 µM (active); in assay [17], 20 µM (active) and 22.9 µM (active); in assay [18], 30.7 µM (active) and 25.2 µM (active); in [19], 35.6 µM (active); in assay [20], 6.38 µM (active) and 3.38 µM (active). Also, the outcome in assay [2], in assay [3], in assay [4], in assay [5], in assay [7] and in assay [8] was inactive. Moreover, the result in [9], in [13], in [14], in [15] and in [19] was inactive.

As usually defined, the AC50 is the concentration giving half of the maximal activity seen.
